This is an account of results in PubChem BioAssay (NCATS).

Inconclusive results are not listed. A number with no mark means an inactive call. Calls of active or inactive are those of the source. The call rests on the fitted dose curve; in most records, active means well fitted cell-killing curve with a large enough effect; inconclusive means small, poorly fitted or top-dose-only effect; inactive means no such curve, though single readings can be large or run the other way.
On the % scale 0 is the no-effect control and ±100 the full control effect; potency means the concentration at half of the fitted maximal effect.

The nature of the test: qHTS of pediatric cancer cell lines to identify multiple opportunities for drug repurposing: Primary screen for Rh30 cells (AID 1347107). Further: nearly all actives have a fitted effect of over 75% in size. The settings on record: Rh30 rhabdomyosarcoma viability, CellTiter-Glo luminescence, 48 h; series mostly up to 46 µM; activity change, negative = cytotoxic: at the top concentration. The procedure, abridged:
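Viability after 48 h compound treatment at 37C, 500-1,000 cells/well, read as ATP luminescence with CellTiter-Glo. Primary screens used 11-point (MIPE, 0.78 nM-46 µM) or 8-point (NPC, 0.59 nM-46 µM) final concentrations; follow-up screens used 11-point dilutions.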
On to `OC[C@H]1O[C@@H](OCCc2ccc(O)cc2)[C@H](O)[C@@H](O)[C@H]1O`, for which the “activity change, negative = cytotoxic” value is 2.11%.

Turning to `CC(C)(F)C[C@H](N[C@@H](c1ccc(-c2ccc(S(C)(=O)=O)cc2)cc1)C(F)(F)F)C(=O)NC1(C#N)CC1`, the “activity change, negative = cytotoxic” value was 0.932%.

Regarding `CC(C)CNc1ccnc(NCc2csc(-c3ccccc3)n2)n1`, the “activity change, negative = cytotoxic” value was 1.34%.

As for `CN1C(=O)C[C@H](C(=O)N[C@@H](Cc2cnc[nH]2)C(=O)N2CCC[C@@H]2C(N)=O)NC1=O`, the “activity change, negative = cytotoxic” value is 12.3%.

For `C[C@]12CC[C@@H]3c4ccc(O)cc4CC[C@H]3[C@H]1[C@@H](O)[C@@H](O)[C@H]2O`, the “activity change, negative = cytotoxic” value is 3.06%.

Consider `CC(=O)OCC(=O)[C@@]12OC(C)(C)O[C@H]1C[C@H]1[C@@H]3C[C@H](F)C4=CC(=O)C=C[C@]4(C)[C@@]3(F)[C@@H](O)C[C@@]12C`, for which the “activity change, negative = cytotoxic” value is 21.4%.

Take `COc1ccc(CCN(C)CCCOc2ccc(S(=O)(=O)c3[nH]c4ccccc4c3C(C)C)cc2)cc1OC`: the “activity change, negative = cytotoxic” value was 13.8%.

For the compound `CN(C)CCN(Cc1ccc(Cl)cc1)c1ccccn1`, the “activity change, negative = cytotoxic” value is 19.3%.

As for `Nc1nc(Cl)nc2c1ncn2[C@@H]1O[C@H](CO)[C@@H](O)[C@H]1F`, the “activity change, negative = cytotoxic” value was -17.5%.

On to `Fc1ccc(C(c2ccc(F)cc2)N2CCN(CC=Cc3ccccc3)CC2)cc1`, for which the “activity change, negative = cytotoxic” value was 3.12%.

As to `O=C(Nc1ccc(OC(F)(F)F)cc1)c1sccc1NCc1ccnc2ccccc12`, the “activity change, negative = cytotoxic” value was -7.56%.

For `CCCCCCOC(=O)N=C(N)c1ccc(NCc2nc3cc(C(=O)N(CCC(=O)OCC)c4ccccn4)ccc3n2C)cc1`, the “activity change, negative = cytotoxic” value was 16%.

In the case of `CCC[C@@H](NC(=O)[C@@H]1[C@H]2CCC[C@@H]2CN1C(=O)[C@@H](NC(=O)[C@@H](NC(=O)c1cnccn1)C1CCCCC1)C(C)(C)C)C(=O)C(=O)NC1CC1`, the “activity change, negative = cytotoxic” value was 9.99%.

For the compound `O=C(O)C1=NC(C(=O)O)CC(C=CN2c3cc(O)c(OC4OC(CO)C(O)C(O)C4O)cc3CC2C(=O)O)=C1` (stereo unspecified), the “activity change, negative = cytotoxic” value was 8.72%.

Consider `CN(C)CCOc1cc(-c2cn[nH]c2)ccc1NC(=O)C1COc2ccccc2O1` (stereo unspecified), for which the “activity change, negative = cytotoxic” value was 5.35%.

Turning to `CN1CC(=O)N2C(Cc3c([nH]c4ccccc34)[C@H]2c2ccc3c(c2)OCO3)C1=O` (stereo partly specified), the “activity change, negative = cytotoxic” value is -2.21%.

Turning to `COc1cc2c(cc1OC)CC(=O)N(CCCN(C)C[C@H]1Cc3cc(OC)c(OC)cc31)CC2`, the “activity change, negative = cytotoxic” value was 8.97%.

Turning to `COc1ccc(-c2nc3ccc(C4=NNC(=O)CC4C)cc3[nH]2)cc1` (stereo unspecified), the “activity change, negative = cytotoxic” value was 16.3%.

With `Cc1[nH]c(C=C2C(=O)Nc3ccc(S(=O)(=O)N(C)c4cccc(Cl)c4)cc32)c(C)c1C(=O)N1CCN(C)CC1`, the Potency is 18.7 µM (active).

Turning to `O=c1cc(-c2ccc(O)c(O)c2)oc2cc(O)cc(O)c12`, the “activity change, negative = cytotoxic” value was 11.9%.

As for `CCc1cc(-c2n[nH]c(C)c2-c2ccc3c(c2)OCCO3)c(O)cc1O`, the “activity change, negative = cytotoxic” value is -11.8%.

For `O=C(O)CCNc1cc(N2CCc3ccccc3CC2)nc(-c2ccccn2)n1`, the “activity change, negative = cytotoxic” value is 9.98%.

`C[C@@H](N)c1ccc(C(=O)Nc2ccnc3[nH]ccc23)cc1`: the “activity change, negative = cytotoxic” value is -5.4%.

Turning to `Cc1cccc2c1CC[C@H](CN1CCC(c3c(Cl)cccc3Cl)CC1)C[C@@H]2O`, the “activity change, negative = cytotoxic” value was 7.44%.

As to `CNC(=O)c1ccc2c(C(=Nc3cccc(CN(C)C)c3)c3ccccc3)c(O)[nH]c2c1`, the “activity change, negative = cytotoxic” value was 6.36%.

As for `CC=C(C(=CC)c1ccc(O)cc1)c1ccc(O)cc1`, the “activity change, negative = cytotoxic” value is 8.72%.

Take `CN1CCC[C@H]1CCO[C@](C)(c1ccccc1)c1ccc(Cl)cc1`: the “activity change, negative = cytotoxic” value is -2.4%.

In the case of `CCCCCCCCCCCCCCCC(=O)O[C@H]1[C@@H](O)[C@@H](O)[C@@H]([C@H](NC(=O)[C@@H]2C[C@@H](CCC)CN2C)[C@H](C)Cl)O[C@@H]1SC`, the “activity change, negative = cytotoxic” value was 13.9%.

For the compound `C[C@H](CCC(=O)O)[C@H]1CC[C@H]2[C@H]3[C@@H](CC[C@]12C)[C@@]1(C)CC[C@@H](O)C[C@H]1C[C@@H]3O`, the “activity change, negative = cytotoxic” value was 13.4%.

As to `CCc1cccc(CC)c1NC(=O)N1Cc2[nH]nc(NC(=O)c3ccc(N4CCN(C)CC4)cc3)c2C1`, the “activity change, negative = cytotoxic” value is 0.37%.

`NC(=O)c1ccc(N(C(N)=O)c2c(F)cccc2F)nc1-c1ccc(F)cc1F`: the “activity change, negative = cytotoxic” value is -4.11%.

Regarding `N=C1SC(=Cc2ccc(-c3ccc4c(c3)C(=O)NC4=O)o2)C(=O)N1c1ccc(Br)cc1`, the “activity change, negative = cytotoxic” value was 10.6%.

For `CCCCC[C@H](O)C=C[C@H]1[C@H](O)CC(=O)[C@H]1CCCCCCC(=O)O`, the “activity change, negative = cytotoxic” value was 4.39%.

As for `N[C@@H](CC(=O)N1CCn2c(nnc2C(F)(F)F)C1)Cc1cc(F)c(F)cc1F`, the “activity change, negative = cytotoxic” value was 11.4%.

On to `CN1[C@H]2CC[C@H]1CC(OC(=O)c1c[nH]c3ccccc13)C2` (stereo partly specified), for which the “activity change, negative = cytotoxic” value is 10.4%.

As to `CN1C(=O)C(Cc2c[nH]c3ccccc23)NC1=S` (stereo unspecified), the “activity change, negative = cytotoxic” value is 10.7%.
